Assay results: the supplement of paper PMC11732987, “Enantioselective OTUD7B fragment discovery through chemoproteomics screening and high-throughput optimisation” (Communications Chemistry, 2025)

biological target: T1, USP38 (UniProt Q8NB14); test: log2 ratio of Biotin-Ahx-Ub-VS probe labelling (compound/DMSO); higher = less target engagement, active = hit call of the paper (q ≤ 0.05, log2 ratio ≤ -1); details: compound concentration: 50uM; treatment time: 3 h
T1 sequence (whole entry): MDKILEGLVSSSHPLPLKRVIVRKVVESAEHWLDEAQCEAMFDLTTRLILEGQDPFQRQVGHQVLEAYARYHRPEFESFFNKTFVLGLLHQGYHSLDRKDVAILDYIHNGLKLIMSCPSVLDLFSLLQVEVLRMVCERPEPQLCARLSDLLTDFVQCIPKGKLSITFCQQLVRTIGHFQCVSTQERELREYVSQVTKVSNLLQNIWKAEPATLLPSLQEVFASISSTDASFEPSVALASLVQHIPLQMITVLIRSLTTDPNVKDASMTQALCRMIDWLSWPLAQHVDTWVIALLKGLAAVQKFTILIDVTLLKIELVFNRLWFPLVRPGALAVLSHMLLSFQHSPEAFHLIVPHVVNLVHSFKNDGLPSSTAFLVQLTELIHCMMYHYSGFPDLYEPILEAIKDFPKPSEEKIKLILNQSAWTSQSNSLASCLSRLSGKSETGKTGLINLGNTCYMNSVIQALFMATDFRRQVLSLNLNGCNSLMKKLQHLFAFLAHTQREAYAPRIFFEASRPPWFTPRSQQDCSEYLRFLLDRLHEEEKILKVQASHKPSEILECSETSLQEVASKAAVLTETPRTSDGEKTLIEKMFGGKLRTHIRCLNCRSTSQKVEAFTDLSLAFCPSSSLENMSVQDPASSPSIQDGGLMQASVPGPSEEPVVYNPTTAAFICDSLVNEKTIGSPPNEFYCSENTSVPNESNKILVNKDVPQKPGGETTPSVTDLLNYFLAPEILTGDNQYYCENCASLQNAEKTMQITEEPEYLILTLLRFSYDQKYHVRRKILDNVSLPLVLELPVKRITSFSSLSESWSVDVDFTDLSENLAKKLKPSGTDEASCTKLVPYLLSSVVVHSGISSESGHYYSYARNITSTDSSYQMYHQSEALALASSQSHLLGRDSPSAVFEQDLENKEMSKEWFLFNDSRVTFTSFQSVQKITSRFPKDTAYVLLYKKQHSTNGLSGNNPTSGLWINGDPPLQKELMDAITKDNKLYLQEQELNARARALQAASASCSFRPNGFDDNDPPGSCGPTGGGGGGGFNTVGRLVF
Experimental: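 Round 2 competitive ABPP in HEK293T lysate. Compounds were tested at 50 and 200 µM for 3 h, followed by Biotin-Ahx-Ub-VS enrichment and diaPASEF LC-MS/MS. Values are the average log2 ratio (compound/DMSO) from an unpaired t-test (n=3 treated, n=26 DMSO).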

Structure (SMILES) | log2 ratio of Biotin-Ahx-Ub-VS probe labelling
COc1cccc(CN(C)C(=O)CCl)c1 | 0.0582 (inactive)
Cl.O=C(CCl)N1CCc2ncncc2C1 | -0.214 (inactive)
CN1c2ccccc2C(NC(=O)CCl)CS1(=O)=O (configuration not stated) | -0.19 (inactive)
O=C(CCl)NC1CCOc2ccccc21 (configuration not stated) | 0.0839 (inactive)
Cl.Cn1ncc2c1CCCC2NC(=O)CCl (configuration not stated) | 0.328 (inactive)
CCC1c2ccsc2CCN1C(=O)CCl (configuration not stated) | 0.124 (inactive)

same assay, conditions: compound concentration: 200uM; treatment time: 3 h

Structure (SMILES) | log2 ratio of Biotin-Ahx-Ub-VS probe labelling
COc1cccc(CN(C)C(=O)CCl)c1 | -0.322 (inactive)
Cl.O=C(CCl)N1CCc2ncncc2C1 | -0.296 (inactive)
CN1c2ccccc2C(NC(=O)CCl)CS1(=O)=O (configuration not stated) | -0.231 (inactive)
O=C(CCl)NC1CCOc2ccccc21 (configuration not stated) | -0.0989 (inactive)
Cl.Cn1ncc2c1CCCC2NC(=O)CCl (configuration not stated) | -0.153 (inactive)
CCC1c2ccsc2CCN1C(=O)CCl (configuration not stated) | -0.277 (inactive)
